# Measurements reported in PubChem BioAssay (NCI).
# This is part of a sample that, as a whole, favours compounds with a hit. Of some 83,000 tested, about 20% had one in any assay.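 Growth was measured after 48 h exposure to one concentration of compound in 96-well plates. Values under 10 count as active.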 Unmarked numbers belong to inactive results. The source made the active and inactive calls.
# System: UACC-62 melanoma
# Test: NCI-60 one-dose screen, 48 h (100 = growth as untreated, 0 = no growth, -100 = all killed)
# Conditions: 10 µM unless noted
row,SMILES,growth
1,COC(=O)/C=C/c1cc(OC)c2c(c1)[C@@H](C(=O)OC)[C@H](c1ccc(OC)c(OC)c1)O2,33.6%
2,C#CCN(CCCOc1ccc(Cl)cc1Cl)CCCSC(=O)CCCCCN1/C(=C\C=C2/CCCC(/C=C/C3=[N+](CCCCCC(=O)[O-])c4ccccc4C3(C)C)=C2Cl)C(C)(C)c2ccccc21,-25.8% (active)
3,O=C1NCc2ccc3c(-c4cccc(Cl)c4)c[nH]c3c21,27%
4,O=C(/C(=C\c1c(-c2ccccc2)[nH]c2ccccc12)S(=O)(=O)c1ccccc1)c1ccccc1,39.8%
5,N#Cc1c(-c2ccc(F)cc2)nc(N=Nc2c(O)[nH]c3ccccc23)nc1N1CCOCC1,48.8%
6,CC(=O)OC[C@]12CC[C@@H](c3cn(Cc4ccc(Cn5cc([C@@H]6CC[C@]7(COC(C)=O)CC[C@]8(C)[C@H](CC[C@@H]9[C@@]%10(C)CC[C@H](OC(C)=O)C(C)(C)[C@@H]%10CC[C@]98C)[C@@H]67)nn5)cc4)nn3)[C@@H]1[C@H]1CC[C@@H]3[C@@]4(C)CC[C@H](OC(C)=O)C(C)(C)[C@@H]4CC[C@@]3(C)[C@]1(C)CC2,95.8%
7,Cc1c(Br)cccc1NC(=O)c1sc2nc3c(cc2c1N)CN(Cc1ccccc1)CC3,28.1%
8,COc1cccc(C(=O)OCCn2nc3c4c(cccc42)C(=O)c2ccccc2-3)c1O,31.3%

# System: LOX IMVI melanoma
# Test: as above
# Conditions: 10 µM unless noted
row,SMILES,growth
1,CCc1ccc(OCc2ccccc2C(=O)Nc2ccc3nc(C)cc(N)c3c2)cc1,-83.9% (active)
2,Nc1cccc(C(=O)Nc2ccc3c(O)c(N=Nc4ccc(N=Nc5ccc(S(=O)(=O)O)cc5)cc4)c(S(=O)(=O)O)cc3c2)c1,101%
3,COc1cc(NCC(=O)Nc2cc(Nc3cccc(C(F)(F)F)c3)ncn2)c(Cl)c(OC)c1Cl,93.2%
4,CC1CCCN(CCCCCOc2ccc3oc4ccccc4c(=O)c3c2)C1 (stereo not given),33.2%
5,CCCn1c(N)c(C(N)=O)sc1=S,93.7%
6,CCOC(=O)c1sc(/N=C2\NC(=O)/C(=C/c3ccc(N4CCN(C)CC4)cc3)S2)nc1C,65.7%
7,CN(C)C1=NCCN1,99.2%
8,CCOC(=O)c1ccc(Nc2ncnc3ccc(NC(=O)c4ccccc4)cc23)cc1,87.8%
9,N#CC1C(c2ccc(Cl)cc2)=Nc2c(c(-c3ccccc3)nn2-c2ccccc2)C12C(=O)Nc1ccc(Cl)cc12 (stereo not given),43.9%
10,C#C[C@@]1(O)[C@@H](CO)O[C@@H](n2ccc3c(N)ncnc32)[C@@H]1O,-68.6% (active)
11,CN(C)CCCn1c2c(c3cc(-c4cccc(S(N)(=O)=O)c4)ccc3c1=O)C(=O)c1ccccc1-2,56.3%
12,C=C1C(=O)O[C@H]2[C@H]1CC/C(COC(=O)/C=C/c1cccnc1)=C\CC[C@@]1(C)O[C@@H]21,30.7%
13,C#C[C@@]1(O)[C@@H](CO)O[C@@H](n2cc(Cl)c3c(N)ncnc32)[C@@H]1O,-72.5% (active)
14,CCOc1ccc(C2N(c3cc(OC)c(OC)c(OC)c3)C(=O)C2(F)F)cc1 (stereo not given),27.6%
15,O=C1C(Cl)=C(NCCCN(CCCNC2=C(Cl)C(=O)c3ccccc3C2=O)C2=C(Cl)C(=O)c3ccccc3C2=O)C(=O)c2ccccc21,10.8%
16,COc1ccc(-c2nc(C#N)c(NCC(c3ccc(Cl)cc3)N3CCCCC3)o2)cc1 (stereo not given),93.8%
17,Cc1nc2sc(C(=O)Nc3ccccc3)c(N)c2cc1C(C)O (stereo not given),47.5%
18,O=C1CCC23OC(c4ccccc4N12)C(O)C(O)C3O (stereo not given),100%
19,C=C1C(=O)O[C@H]2[C@H]1CC/C(COC(=O)CCCCC(=O)OC/C1=C/CC[C@@]3(C)O[C@H]3[C@H]3OC(=O)C(=C)[C@@H]3CC1)=C\CC[C@@]1(C)O[C@@H]21,52.2%
20,CC[C@]12C=CCN3CC[C@@]4(c5cc(NC(=O)CCC(=O)O[C@H]6CC[C@H]7[C@@H]8CC[C@H]9CC(=O)CC[C@]9(C)[C@H]8CC[C@]67C)c(OC)cc5N(C)[C@H]4[C@@](O)(C(=O)OC)[C@@H]1OC(C)=O)[C@@H]32,78.1%
21,N#CC(C#N)=C1NC(c2ccccc2)=C(c2ccccc2)C(c2ccccc2Cl)=C1C#N,91.5%
22,CCCCCCCCCCCCCC1=NCC[N+]1(CCO)Cc1ccccc1 (stereo not given),-92% (active)
